In PubChem BioAssay AID504652 (National Center for Advancing Translational Sciences (NCATS), 2011) one finds activity change, negative = inhibition data, which are given here for 41 compounds.

The structures appear in SMILES notation. “And” between values parts separate entries of the source, which are not always exact repeats. Equal values may be shown once. Screen size: about 360,000 compounds; about 11,000 (3.1%) were called active. No stated cut-off is given here; in the data, active means activity change below about -30%; inactive means the rest. The entries come from a sample that favours actives as a whole.
On the % scale 0 is the no-effect control and ±100 the full control effect.

Sequence of D(1A) dopamine receptor (Homo sapiens) (P21728 whole entry, looked up): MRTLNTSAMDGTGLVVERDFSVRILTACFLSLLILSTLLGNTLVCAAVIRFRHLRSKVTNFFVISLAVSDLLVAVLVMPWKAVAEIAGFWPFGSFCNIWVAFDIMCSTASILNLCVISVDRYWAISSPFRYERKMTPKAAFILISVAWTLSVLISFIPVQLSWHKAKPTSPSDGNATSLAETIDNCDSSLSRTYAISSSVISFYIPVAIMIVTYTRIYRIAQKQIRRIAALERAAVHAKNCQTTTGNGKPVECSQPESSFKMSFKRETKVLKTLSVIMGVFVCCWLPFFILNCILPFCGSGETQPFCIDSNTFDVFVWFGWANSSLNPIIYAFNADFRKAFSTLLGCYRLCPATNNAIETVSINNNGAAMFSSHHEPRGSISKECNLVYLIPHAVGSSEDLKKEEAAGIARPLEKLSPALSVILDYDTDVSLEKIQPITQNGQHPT

This test has as its target D(1A) dopamine receptor (Homo sapiens) (UniProt P21728). The experiment in a line: Antagonist of Human D 1 Dopamine Receptor: qHTS. The note with it: HEK293 TREx D1 cells, calcium flux, dopamine EC80; at 10 µM; active compounds read low. From the text: Dopamine receptors (DARs) are involved in the etiology and/or therapy of a number of neuropsychiatric and endocrine disorders. For instance, all receptor-based antiparkinsonian drugs work via stimulating the […] DAR subtype whereas all FDA-approved antipsychotic agents are antagonists of this receptor. […] There are three different types of allosteric modulators that we are seeking, two of which will stimulate or augment receptor signaling, allosteric agonists and potentiators, while the third, allosteric antagonists, will attenuate receptor signaling. The present primary screening assay measures compound antagonism after an EC80 addition of dopamine by tracking calcium flux in a […], inducible Hek293 Trex D1 cell line. NIH Chemical Genomics Center [NCGC] NIH Molecular Libraries Probe Centers Network [MLPCN] MLPCN Grant: NS064831-01 Assay Submitter (PI): David Sibley
Freshly passaged cells are plated in 1536 well black, clear bottom plates at a density of 4000 cells/well in 3 ul of complete media containing 1x tetracycline inducer. After an overnight incubation at 30 C in 5% CO2, cells are loaded with 2 ul of the no wash Calcium Assay Kit (ABD Bioquest) and incubated at room temperature for 30 to 90 minutes. Agonist read: A 10 cycle (1 second/cycle) baseline measurement is taken and then the FDSS online 1536 pintool delivers 23 nl of compound library (as well as dopamine controls) to the plate. The plate is measured for kinetically at 1 cycle/sec for 180 seconds. Following the 180 second read, 1 ul of an EC80 (negative modulation assay) is delivered by an onboard pipette head. Measurements are taken kinetically for an additional 180 seconds.
As for `CC1CCCN(Cc2c(O)ccc3c(=O)c(Oc4ccc(C(C)(C)C)cc4)c(C(F)(F)F)oc23)C1` (stereo unspecified), the activity change, negative = inhibition is 11.8% (inactive). On to `COc1cc(CNCCSc2nnnn2C)ccc1OCc1c(F)cccc1Cl`, for which the activity change, negative = inhibition is -17.9% (inactive). Then `COc1cccc(CN(C)CC2CCCN(CCc3ccc(Cl)cc3)C2)c1OC` (stereo unspecified), with -79.9% (active).

Turning to `COc1ccc(CCNC(=O)CN2CCC(n3nnc4cc(F)ccc43)CC2)cc1OC`, the activity change, negative = inhibition is -3.98% (inactive). As for `COc1ccc(-c2ccc(=O)n(CC(=O)Nc3ccc(Br)cc3F)n2)cc1`, the activity change, negative = inhibition was 27.5% (inactive).

`Cc1ccc(Cn2c(CNC(=O)Cc3cccc(C)c3)nc3cccnc32)cc1`: the activity change, negative = inhibition was -3.78% (inactive). Then `Cc1ccccc1OCCSc1nc2ccc(NC(=O)c3ccco3)cc2s1`, with -30% (inactive); and `COc1ccc(OCC(=O)NCCS(=O)(=O)N2CCN(c3ccc(F)cc3)CC2)cc1`, with -3.53% (inactive).

`COc1ccc(Cn2ccnc2SCC(=O)Nc2ccc3c(c2)OCO3)cc1`: the activity change, negative = inhibition was 3.36% (inactive). Then `CCCN(CCC)S(=O)(=O)c1ccc(C(=O)Nc2sc3c(c2C(=O)OC)CCN(CC)C3)cc1`, with 27% (inactive).

Turning to `CCOc1ccccc1CNC(=O)C1CCCN(S(=O)(=O)c2ccc3c(ccn3C)c2)C1` (stereo unspecified), the activity change, negative = inhibition was -27.8% (inactive). As for `COc1cccc(N2CCN(S(=O)(=O)c3ccc4c(c3)CCCN4C(C)=O)CC2)c1`, the figure is -35.4% (active); as for `CCCN1CCc2nc(N3CCN(C)CC3)ncc2C1`, -15.6% (inactive). Consider `CC1=C(C(=O)OCc2ccc(C)cc2)C(c2c(Cl)cccc2Cl)CC(=O)N1` (stereo unspecified), for which the activity change, negative = inhibition is 4.89% (inactive). Then `O=C(O)/C=C/C(=O)NNc1ccc([N+](=O)[O-])cc1`, with 4.19% (inactive); and `N#Cc1nc(-c2ccc(OCc3ccccc3)cc2)oc1NCCCN1CCOCC1`, with -46.5% (active); and `CCOc1ccc(Br)cc1CSC(=N)N`, with 2.93% (inactive).

Turning to `Cc1ccc(C(=O)N2CCN(S(=O)(=O)N3CCOCC3)CC2)cc1`, the activity change, negative = inhibition was -3.63% (inactive). As for `COc1ccc(C(=O)NC(=S)Nc2ccc(N3CCCC3)cc2)cc1OC`, the figure is -30.7% (active); as for `CCOC(=O)c1ccc(NC(=O)C2CC(=O)Nc3nc4ccccc4n32)cc1` (stereo unspecified), 2.09% (inactive); as for `Cn1c(Nc2ccccc2)cc(=O)n(C)c1=O`, 4.71% (inactive).

With `COc1ccc(CNCCCO)cc1OC`, the activity change, negative = inhibition was 14.1% (inactive). `CCc1nn(CCCC(=O)NC(C)c2ccccc2)c(=O)c2cc3occc3n12` (stereo unspecified): the activity change, negative = inhibition is 5.05% (inactive) and -4.27% (inactive). Then `COc1ccc(OC)c(CNC(=O)c2c3c(nc4ccccc24)C(=O)N(C2CCCCC2)C3)c1`, with 18.9% (inactive); and `CCN1CCN(c2ncc3c(n2)CC(c2ccccc2O)CC3=O)CC1` (stereo unspecified), with 0.271% (inactive); and `Cc1onc(-c2ccc(F)cc2F)c1C(=O)Nc1cccc(C(F)(F)F)c1`, with -7.14% (inactive).

For `CN(Cc1ccccc1)C(=O)c1cn(C)c2ccc(S(=O)(=O)N(C)C3CCCCC3)cc2c1=O`, the activity change, negative = inhibition is -6.93% (inactive). On to `CCCCCCCCCCCCN1C(=O)CSC1c1cccnc1` (stereo unspecified), for which the activity change, negative = inhibition was -34.3% (active).

Take `COc1cc(NC(=O)CN2CCN(S(=O)(=O)c3ccc(Br)cc3)CC2)cc(OC)c1`: the activity change, negative = inhibition is -5.38% (inactive).

On to `COC(=O)c1ccc2c(c1)N(CC(=O)Nc1ccc(C)c(C)c1)C(=O)c1ccccc1S2`, for which the activity change, negative = inhibition was 10.3% (inactive).

In the case of `Cc1ccccc1CSCCNC(=O)C1CCN(S(=O)(=O)Cc2ccccc2)CC1`, the activity change, negative = inhibition is -13.9% (inactive). Consider `COc1ccc(Cl)cc1C(=O)NCc1cn(C)nc1C`, for which the activity change, negative = inhibition is -31.1% (active). Take `CC(CNC(=O)c1nnc(Cc2cccc(F)c2)o1)c1ccccc1` (stereo unspecified): the activity change, negative = inhibition is 0.636% (inactive).

On to `CC(=O)Nc1c(C)nn(-c2ccccc2)c1N1CCC(C(=O)Nc2cc(Cl)ccc2C)CC1`, for which the activity change, negative = inhibition was -18.9% (inactive). As for `Cc1ccc(Cl)cc1NC(=O)C(C)n1nnc2sc(-c3ccccc3)cc2c1=O` (stereo unspecified), the activity change, negative = inhibition was -1.65% (inactive). Then `O=C(COc1ccc(Cl)cc1[N+](=O)[O-])N1CCCCC1`, with 15.9% (inactive); and `CCN(C(=O)c1sc2cc(OC)ccc2c1Cl)c1ccccc1`, with 1.09% (inactive).

Turning to `O=C(Nc1cccc(Cl)c1)Nc1ccccc1NS(=O)(=O)c1cccs1`, the activity change, negative = inhibition is -42.1% (active). As for `Cc1cccc(NC(=O)C2CCN(S(=O)(=O)c3c(C)noc3/C=C/c3ccco3)CC2)c1`, the figure is -5.72% (inactive); as for `Cc1cc(C)cc(NS(=O)(=O)c2ccc3[nH]cc(C(=O)N4CCCCC4)c(=O)c3c2)c1`, -3.92% (inactive); as for `O=C(CSc1ncc(CO)n1Cc1ccc(F)cc1)NCc1ccco1`, -2.59% (inactive).
